# A selection: hits, their analogues and other compounds. The true share with any hit is near 3.5%.
# BoNT F protease: blocks Botulinum neurotoxin F light chain protease | Multiplex microsphere protease cleavage assay, flow cytometry | inhibition, % at 10 µM | 360,000 compounds, 0.22% hits | AID 588497; in the data active means inhibition above about 35%, passing the limit was not always enough; inconclusive means no clear call, values can overlap the other calls; further: plate controls were buffer without enzyme for full effect and enzyme alone for no effect
# Autofluor counter: flagged as autofluorescent in microsphere protease counterscreen; compound autofluorescence counterscreen, microsphere flow cytometry; active compounds read high; fluorescence intensity (no concentration beside the values); 360,000 compounds, 3.1% hits; AID 624483; in the data active means fluorescence intensity above about 16000; inconclusive means no clear call, values can overlap the other calls
# Anthrax LF inh2: inhibitors of Bacillus anthracis lethal factor protease; P15917; inhibition, % at 10 µM; 360,000 compounds, 0.12% hits; multiplex microsphere protease cleavage assay, LF; further: plate controls were buffer without enzyme for full effect and enzyme alone for no effect
# Target sequence (P15917 whole entry, looked up): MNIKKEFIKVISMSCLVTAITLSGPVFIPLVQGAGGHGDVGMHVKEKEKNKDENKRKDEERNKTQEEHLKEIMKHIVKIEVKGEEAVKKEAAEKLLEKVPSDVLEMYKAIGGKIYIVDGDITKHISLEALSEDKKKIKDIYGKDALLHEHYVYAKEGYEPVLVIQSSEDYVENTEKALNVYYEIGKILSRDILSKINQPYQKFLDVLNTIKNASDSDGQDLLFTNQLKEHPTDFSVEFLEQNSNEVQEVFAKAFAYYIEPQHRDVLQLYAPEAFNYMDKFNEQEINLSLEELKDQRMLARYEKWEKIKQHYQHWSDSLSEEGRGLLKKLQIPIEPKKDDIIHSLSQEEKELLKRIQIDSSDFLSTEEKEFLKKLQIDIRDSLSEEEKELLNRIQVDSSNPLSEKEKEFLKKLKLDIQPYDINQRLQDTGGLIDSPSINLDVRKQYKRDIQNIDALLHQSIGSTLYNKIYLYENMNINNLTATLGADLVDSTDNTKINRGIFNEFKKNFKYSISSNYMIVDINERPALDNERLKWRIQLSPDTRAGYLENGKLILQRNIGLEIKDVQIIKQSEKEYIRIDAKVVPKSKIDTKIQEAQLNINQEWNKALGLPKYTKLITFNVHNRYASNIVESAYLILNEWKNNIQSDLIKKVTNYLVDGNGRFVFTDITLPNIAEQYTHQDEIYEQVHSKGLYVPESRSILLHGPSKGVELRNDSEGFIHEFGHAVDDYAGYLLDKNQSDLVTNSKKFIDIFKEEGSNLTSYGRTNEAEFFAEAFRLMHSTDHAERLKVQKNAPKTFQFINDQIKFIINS
# BoNT-A LC inh2: inhibitors of Botulinum neurotoxin A light chain protease | inhibition, % at 10 µM | AID 588499 | 360,000 compounds, 0.17% hits | multiplex microsphere protease substrate cleavage, flow cytometry; further: plate controls were buffer without enzyme for full effect and enzyme alone for no effect
# BH1578 lux ind: induces V. cholerae light production without autoinducers; V. cholerae BH1578 lux reporter, luminescence, 6 h; activation, % at 18.7 µM; 350,000 compounds, 0.16% hits; in the data active means activation mostly above about 9.7%, no sharp cut-off; inconclusive means no clear call, values can overlap the other calls; inactive means mostly below about 3.7%
# BoNT-A LC CP1: BoNT/A light chain protease inhibition | shares compounds with BoNT F protease | multiplex microsphere protease assay, flow cytometry | inhibition, % at 10 µM | 720 compounds, 3% hits | AID 602139; in the data active means inhibition above about 32%
# BoNT-F LC CP1: BoNT/F light chain protease inhibition; 720 tested, under 10 active; multiplex microsphere protease cleavage assay, flow cytometry; shares compounds with BoNT F protease; inhibition, % at 10 µM; call rule not given here
# Anthrax LF CP1: Bacillus anthracis lethal factor protease inhibition; shares compounds with BoNT F protease; multiplex microsphere protease cleavage assay, LF; inhibition, % at 10 µM; 720 tested, under 10 active; call rule not given here
# Active calls of the source: *; i = inactive; u = inconclusive; x = not tested or not shown. Unless noted, no stated cut-off is given here; in the data, active means inhibition above about 30%; inconclusive means no clear call, values can overlap the other calls; inactive means below that.
SMILES,BoNT F protease,Autofluor counter,Anthrax LF inh2,BoNT-A LC inh2,BH1578 lux ind,BoNT-A LC CP1,BoNT-F LC CP1,Anthrax LF CP1
Cc1nc2ccc(NC(=S)N3CCN(c4ccccn4)CC3)cc2nc1C,0.0,2391,-2.4,1.8,-0.2,x,x,x
Cc1cc(C)c2cc(CN(CCN3CCCC3)C(=O)Nc3ccc(F)cc3)c(=O)[nH]c2c1,61.8*,10627,6.3,3.4,i,-4.6,-11.3,-2.0
Cc1ccccc1NC(=S)N(Cc1cccnc1)Cc1ccccc1Cl,-3.0,4466,-0.2,-0.1,-2.4,x,x,x
CCOC(=O)N1CCN(C(=O)CSCc2nc(-c3ccccc3F)oc2C)CC1,-5.7,u,-6.6,2.0,x,x,x,x
COc1ccc([C@@H](O)[C@@H](N)c2ccccc2)cc1,u,3097,38.4*,0.4,i,0.0,1.1,0.6
Cc1cc2cc(CNC(=O)CCC(=O)O)ccc2[nH]1,-4.6,5908,-9.9,-0.3,i,-1.4,-4.6,-2.0
O=C(Cc1ccccc1)Nc1ccc(NC(=O)c2ccccc2)c(Cl)c1,u,3977,-12.2,-1.9,-0.6,x,x,x
COc1ccc(C(=O)Nc2nc(-c3ccc([N+](=O)[O-])cc3)c(-c3ccc(OC)cc3)s2)cc1,22.1,7771,32.8*,37.8*,i,14.5,9.0,12.0
O=C(COc1ccccc1[N+](=O)[O-])Nc1cc(Cl)ccc1C(=O)O,-1.5,5117,-1.5,0.1,-0.2,x,x,x
CCOc1ccccc1NC(=O)c1ccc(S(=O)(=O)N(C)C)cc1,4.0,u,38.6*,0.5,x,0.0,-4.0,-1.2
Cc1cccc(CCNS(=O)(=O)c2ccc(S(=O)(=O)N3CCC(C)CC3)cc2)c1,32.4,8054,3.1,4.4,i,0.3,-1.1,-1.0
COc1cccc(C(=O)NCCn2ccc3ccccc32)c1,3.0,5004,3.9,4.0,-0.6,0.7,-1.5,3.0
Cc1ccc(NC(=O)Nc2ccc(F)cc2F)c(OC(F)F)c1,-4.4,4071,-3.7,-0.1,i,x,x,x
COc1ccccc1NCC(=O)N1CCN(S(=O)(=O)c2ccccc2)CC1,-12.3,u,32.1*,-8.0,1.2,1.7,1.7,1.8
Cc1c(NC(=O)c2cccc(NC(=O)Cc3ccc(F)cc3)c2)c(=O)n(-c2ccccc2)n1C,2.2,u,43.7*,-2.2,i,-2.2,-10.3,-2.9
Cc1ccn2c(=O)c(NC(=O)c3ccc(Br)o3)c(C)nc2c1,-0.1,u,-1.9,-1.4,i,x,x,x
COc1ccc(CC(=O)NNC(=O)CCC(=O)Nc2cc(C)ccc2C)cc1,2.8,4875,1.6,-0.3,-0.4,x,x,x
Cn1c(=O)c2c(ncn2CC(=O)Nc2cc(S(=O)(=O)N3CCCCC3)ccc2O)n(C)c1=O,-1.9,4167,-2.5,0.5,i,x,x,x
NC(=O)Cn1nnc(-c2ccc(NC(=O)c3ccc(F)cc3)cc2)n1,-2.3,2658,-1.5,0.2,0.8,x,x,x
CC(=O)C1C(c2ccc(F)cc2)c2c(noc2C)CC1(C)O (stereo not drawn),37.0*,4546,-6.0,-2.8,0.7,-0.1,0.9,3.0
CC(=O)N1N=C(c2ccccc2)CC1c1cccc([N+](=O)[O-])c1 (stereo not drawn),41.9*,3748,-10.4,2.3,-0.4,-0.5,-1.0,-4.6
CC(=O)CSc1nnc(-c2ccc(S(=O)(=O)N3CCCC3)cc2)n1C,-9.8,3870,31.0*,1.0,-0.5,1.0,0.8,1.9
O=C(O)Cn1c(-c2ccccc2)cc2ccccc21,-1.3,3615,2.0,-1.2,-2.4,x,x,x
O=S(=O)(c1ccc(Cl)cc1)N1CCN(c2ccccn2)CC1,47.7*,3973,-6.3,-3.1,-0.7,1.0,-3.8,-6.3
CC(=O)NCc1ccc2[nH]c(C)cc2c1,-8.2,5001,-9.8,1.9,-0.2,-0.4,-0.9,-3.7
SMILES,BoNT F protease,Autofluor counter,Anthrax LF inh2,BoNT-A LC inh2,BH1578 lux ind,BoNT-A LC CP1,BoNT-F LC CP1,Anthrax LF CP1
O=C1CCC([N+](=O)[O-])C(c2ccc(C(F)(F)F)cc2)N1 (stereo not drawn),u,4551,-10.3,0.4,i,x,x,x
Cc1cccc(NC(=O)CSc2nnc(CNC(=O)c3cccs3)o2)c1C,-1.7,2568,-1.4,-0.3,-0.4,x,x,x
O=C1CC(SCc2nc3ccccc3[nH]2)C(=O)N1c1ccc(Cl)cc1 (stereo not drawn),-32.5,4982,-2.2,-1.0,i,x,x,x
C#CCn1c2ccccc2c2nc3ccccc3nc21,u,3862,-7.1,-7.1,i,x,x,x
Cc1cc(C(F)(F)F)nn1CC(=O)Nc1ccc2c(c1)OCO2,-6.9,5961,4.3,1.3,-0.5,x,x,x
COc1ccccc1C(=O)NCCn1ccc2ccccc21,35.6*,9297,58.6*,95.9*,i,2.5,2.2,-0.7
COCC(C)NS(=O)(=O)c1ccc(C(=O)NCCCn2ccc3ccccc32)cc1 (stereo not drawn),15.1,3119,-1.1,-0.2,-3.8,1.6,-7.7,2.9
COc1ccccc1-c1ccc(SCc2ccccc2)nn1,6.4,4296,25.1,32.5*,i,5.8,-11.5,1.7
NC(=O)c1ccc(NC(=O)COC(=O)CC2Sc3ccccc3NC2=O)cc1 (stereo not drawn),-4.4,u,-0.4,1.0,i,x,x,x
CN(C)/C=C1\N=C(c2ccccc2)OC1=O,-2.6,1916,-0.4,-0.1,i,x,x,x
COc1cccc(-c2cc(C(=O)Nc3cc(C)n(Cc4ccc(Cl)cc4)n3)no2)c1,-5.0,11138,-0.9,-0.2,-0.5,x,x,x
CC(C)CNC(=O)c1coc(=O)c(Br)c1,3.5,8945,-8.2,0.3,-0.2,x,x,x
COCc1cc(CN2CCCC(C(=O)c3cccc(C(F)(F)F)c3)C2)ccc1OC (stereo not drawn),43.4*,3106,-1.7,4.2,-0.3,-2.2,-0.5,-3.4
Cc1cc2cc(CNC(=O)NC3CCCCC3)ccc2[nH]1,-130.7,2837,-62.4,36.7*,i,5.8,-48.3,-13.8
CN(C)C(=O)c1cn(CCC#N)nc1-c1ccc2ccccc2c1,52.0*,3918,11.7,0.4,1.7,-0.8,-11.7,-0.1
CC(=O)c1sc2nc(-c3cccs3)ccc2c1N,17.3,7582,7.5,33.7*,-0.2,23.6,2.0,11.4
O=C(Cc1ccc(Cl)cc1)NC1CCCCCC1,39.8*,3892,12.1,-3.0,i,0.5,-4.5,-2.7
Nc1c(C(=O)Nc2nc3ccccc3s2)sc2nc(-c3cccs3)ccc12,29.9,3925,27.9,50.3*,-5.9,26.8,9.1,16.1
CCC(=O)Nc1cc(-c2nn(C)c(=O)c3ccccc23)ccc1N1CCCCC1,-4.7,3552,-2.1,0.5,-7.9,x,x,x
CN(CC(=O)Nc1ccc(OC(F)(F)F)cc1)C(=O)/C=C/c1cc2c(cc1[N+](=O)[O-])OCO2,0.0,3864,-7.2,0.2,-1.3,x,x,x
O=C(CN1c2cccc3cccc(c23)S1(=O)=O)N1CCN(c2ccccc2)CC1,5.5,6405,-0.1,2.9,i,x,x,x
CC(C)n1c2ccccc2c2nc3ccccc3nc21,2.4,4635,27.1,54.8*,-4.5,24.7,2.7,11.8
Cc1ccc(NC(=O)C2CCCN(c3ncccn3)C2)c(C)c1 (stereo not drawn),-2.9,5103,0.6,0.3,-0.2,x,x,x
